Granule exo inh – lytic granule exocytosis inhibition; AID 651702; inhibition, % at 10 µM; hit rate 0.66% among 360,000; TALL-104 LAMP-1 surface exposure, flow cytometry; cells stimulated with thapsigargin and PMA;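 active = inhibition above about 55%, limit read from the data; inconclusive = no clear call, values can overlap the other calls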
VLA-4 inh – inhibition in a human VLA-4 binding assay. VLA-4 expressing cells, ligand binding flow cytometry. AID 2557. P13612. hit rate 0.2% among 330,000. inhibition, % (about 7 µM as worked out from the volumes in the protocol); in the data active = inhibition above about 50%
ABCB6 inh MLPCN – human ABCB6 transporter inhibition | K562-ABCB6 porphyrin accumulation, flow cytometry, 1 h; active compounds read low | fluorescence ratio to DMSO, % at 10 µM | hit rate 0.19% among 360,000;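 active = fluorescence ratio to DMSO below 75%, the collection mean minus 3 SD; inconclusive = too few cells collected in the well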;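 also: signal is porphyrin accumulated inside mitochondria; lower ratio means ABCB6 inhibition with less porphyrin fluorescence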
CaV13 ICDI inh – Primary screen for inhibitors of IQ motif and Ca2+-dependent inactivation inhibitor domain binding in CACNA1D, Förster resonance energy transfer in living cells, …. inhibition, % at 12.3 µM. hit rate 0.098% among 340,000. HEK cells, CFP/YFP FRET ICDI-IQ, plate reader, 10 min; percent FRET-ratio fall versus neutral wells;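 active = mean replicate inhibition of at least 30% and at least 1% of replicates passing that level; inconclusive = only one of the two criteria is met; inactive = neither criterion is met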
ABCB6 inh CP1 – blocks the human ABCB6 transporter | ratio response (% of DMSO), % at 10 µM | 700 tested, under 10 active | AID 602430 | shares compounds with ABCB6 inh MLPCN | K562-ABCB6 porphyrin accumulation, flow cytometry, 1 h; active compounds read low;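 active = repeat-averaged ratio response below 75% of DMSO, the collection mean minus 3 SD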;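 also: median porphyrin fluorescence at 575 nm with 488 nm excitation from mitochondria; lower ratio means less porphyrin signal so ABCB6 inhibition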
Of the large screens only hits and unclear results are named; the others gave an inactive call (follow-up assays come after a bar, where shown). A selection: hits, their analogues and other compounds. The true share with any hit is near 1.1%.

O=C(O)c1cccc(NC(=O)c2cn(-c3ccccc3)nc2-c2ccncc2)c1	none
CC(O)c1cccc(NC2=CC(=O)CC(C)(C)C2)c1 (stereo not given)	ABCB6 inh MLPCN 64.0 | ABCB6 inh CP1 inactive
COc1ccc(OC)c(NC(=O)NCc2ccc(F)cc2)c1	none
COC(=O)C1=C(NC(C)=O)CCS1	none
CS(=O)(=O)Nc1cccc(NC(=O)C2Cc3c(-c4cccc(C(N)=O)c4)ccnc3O2)c1 (stereo not given)	ABCB6 inh MLPCN 61 (no result: VLA-4 inh) | ABCB6 inh CP1 inactive
O=C(NCC1CCN(C(=O)C(=O)c2cccs2)CC1)c1ccncc1	none (no result: Granule exo inh, VLA-4 inh, ABCB6 inh MLPCN)
CCOC(=O)CSc1nnc(NC(=O)c2cc([N+](=O)[O-])cc([N+](=O)[O-])c2)s1	ABCB6 inh MLPCN 74 | ABCB6 inh CP1 inactive
CC(=O)Nc1cccc(NC(=O)CSc2nc(C3CC3)nc3ccccc23)c1	none
O=C(CCCCCNc1nc(=S)[nH]c2ccccc12)N1CCN(c2ccccn2)CC1	ABCB6 inh MLPCN 74 | ABCB6 inh CP1 inactive
Cc1nn(-c2ccccc2Cl)c(Cl)c1/C=N/Nc1nc2ccccc2s1	ABCB6 inh MLPCN 66 | ABCB6 inh CP1 inactive
O=[N+]([O-])c1ccccc1C=NNc1ccccc1	none (no result: VLA-4 inh)
CCn1c(CNS(=O)(=O)c2ccc(Br)cc2)n[nH]c1=S	none
CC(C)(C)c1ccc(CC(=O)N2CCC2(C)C(=O)NS(=O)(=O)c2cccc(C#N)c2)cc1 (stereo not given)	ABCB6 inh MLPCN 61 (no result: VLA-4 inh) | ABCB6 inh CP1 inactive
COc1ccc(OC)c(C(C)NC(=O)Nc2ccccc2)c1 (stereo not given)	ABCB6 inh MLPCN 72 | ABCB6 inh CP1 inactive
COc1ccc(-c2sc3ccccc3c2C#Cc2cncn2C)cc1	none
CCOc1ccc(NC(=O)CN(c2ccc(C)cc2)S(=O)(=O)c2c(C)nn(C)c2C)cc1	none
COc1ccc(NC(=O)C2CCCN2S(=O)(=O)c2ccc(C)cc2)cc1 (stereo not given)	ABCB6 inh MLPCN 45 (no result: VLA-4 inh) | ABCB6 inh CP1 inactive
CC1(C)CC(=O)C(C2C3=C(CC(C)(C)CC3=O)Oc3ccc4ccccc4c32)C(=O)C1 (stereo not given)	ABCB6 inh MLPCN 74.0 | ABCB6 inh CP1 inactive
CCOc1cc(/C=C2/SC(=S)NC2=O)ccc1OC(=O)c1ccco1	none
Cc1cc2c(c(=O)o1)[C@@]1(C(=O)N(C)c3ccccc31)C1=C(CC3(CCCCC3)OC1=O)O2	none (no result: Granule exo inh, VLA-4 inh, ABCB6 inh MLPCN)
CCOC(=O)c1cc(C#N)c(SC)nc1C	none
Cc1cc2c3c([nH]c2cc1S(=O)(=O)N1CCC2(CC1)OCCO2)CC(C)(C)CC3=O	none
COc1ccccc1Oc1ncnc2c1oc1ccccc12	ABCB6 inh MLPCN 69 | ABCB6 inh CP1 inactive
Cc1cc(N2CCNC[C@@H]2C)ccc1N1CCN(Cc2ccccc2)[C@@H](C)C1	none (no result: Granule exo inh, VLA-4 inh, ABCB6 inh MLPCN)
COc1ccc(N2CCN(C(=O)c3cc(-c4ccc(F)cc4)[nH]c3C)CC2)cc1	ABCB6 inh MLPCN 71 | ABCB6 inh CP1 inactive
COc1ccc(NC(=O)C2Cc3c(-c4cccc(C(N)=O)c4)ccnc3O2)cc1OC (stereo not given)	none (no result: VLA-4 inh) | ABCB6 inh CP1 inactive
CCCN1C(=O)/C(=C/c2ccc(C)s2)SC1=Nc1ccc(OC)cc1	none
Cc1c(NC(=O)c2c(F)cccc2F)c(=O)n(-c2ccccc2)n1C	none
CCCCOCCCNC(=O)C[C@H]1C[C@@]2(C(=O)OC)C(=C[C@H](C(C)(C)C)O[C@@H]2C)N(CCC2=CCCCC2)C1=O	none (no result: Granule exo inh, VLA-4 inh, ABCB6 inh MLPCN)
CCOC(=O)c1cc2c(=O)n3ccccc3nc2n(Cc2ccco2)c1=NC(=O)c1ccc(OC)cc1OC	none
CCC(=O)Nc1ccc(S(=O)(=O)Nc2nccs2)cc1	none
CCCC(=O)C1=C(O)C(C(=O)OC)C(C)(C)CC1=NCCc1ccccc1 (stereo not given)	none
COc1ccccc1C1CCN(Cc2c(C)[nH]c3ccccc23)CC1	ABCB6 inh MLPCN 26.0 | ABCB6 inh CP1 inactive
O=[N+]([O-])c1ccc(-c2ccc(S(=O)(=O)NCCN3CCCC3)cc2)cc1	none
CC1(C(=O)NS(=O)(=O)c2cccc(C#N)c2)CCN1C(=O)Cc1ccccc1Cl (stereo not given)	none (no result: VLA-4 inh) | ABCB6 inh CP1 inactive
COc1ccc(C(=O)Nc2ccc(N3CCOCC3)cc2)cc1S(=O)(=O)N1CCOCC1	none (no result: VLA-4 inh, CaV13 ICDI inh)
Cc1cc(C)cc(CC(=O)N2CCC2(C)C(=O)NS(=O)(=O)c2cccc(F)c2)c1 (stereo not given)	none (no result: VLA-4 inh) | ABCB6 inh CP1 inactive

Assay outcomes: PubChem BioAssay, several laboratories
